Bioassay records as filed in PubChem.
TROY signal inh: inhibitors of TROY-dependent NF-kB signaling; actives 0.98% (n = 360,000); AID 1347056; Q293 LMP1-TROYcd NF-kB luciferase reporter, 4 h; inhibition, % at 10 µM;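 active = compounds whose plate-normalised and pattern-corrected inhibition of the luciferase reporter signal at the single screening dose is 50% or more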
LGR2 antag: inhibitors of bursicon-induced Drosophila LGR2 receptor cAMP signaling | HEK293 LGR2, CRE-luciferase, bursicon-stimulated, 4 h | inhibition, % at 9.99 µM | actives 0.35% (n = 380,000);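 active = drop in luminescence signal, shown as inhibition above about 50% in the replicate tests, limit read from the data, passing the limit was not always enough; inconclusive = probably only some replicates passing the limit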;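 also: agonist challenge used bursicon conditioned medium at about half maximal strength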
LMP1 NFkB inh: reduces LMP1-driven NF-kappaB luciferase signal; LMP1-induced NF-kappaB luciferase reporter cells, luminescence; actives 0.69% (n = 350,000); inhibition, % at 12.5 µM; AID 504558; in the data active = inhibition above about 41%; inconclusive = no clear call, values can overlap the other calls;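 also: 0% = neutral control wells and 100% = reference inhibitor control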
TWEAK-Fn14 inh: TWEAK-Fn14 signaling inhibition; TWEAK-stimulated Fn14 reporter cells, luciferase luminescence, 8 h; inhibition, % at 10 µM; actives 2% (n = 360,000); in the data active = inhibition above about 50%
HSF1 inhib: HSF1 inhibition. actives 0.77% (n = 300,000). AID 2098. activity change, negative = inhibition, % at 7.5 µM (by protocol). NIH3T3-HGL HSE-luciferase, MG132-induced, luminescence 8 h; stronger effect = lower value;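 active = more than half of replicate wells show activity change below -50%, luminescence cut by over half; inconclusive = some wells, but at most half, below -50%; inactive = no replicate well below -50%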;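 also: luciferase reports HSF-1 transcriptional activity via heat shock element; 0% = median of DMSO wells and -100% = zero luminescence signal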
HSF-1 act: increases HSF-1 driven luciferase reporter signal | NIH3T3-HGL HSF-1 luciferase reporter, MG132, 8 h; 100% = twice DMSO control signal | activation, % at 9 µM | actives 1.7% (n = 300,000) | AID 504408;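 active = mean replicate activation of at least 50% with a set share of replicates each reaching 50%; inconclusive = only one of those two conditions met; inactive = mean below 50% and too few replicates reaching it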;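 also: 0% = median of the neutral control wells and 100% = twice that signal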
* = called active by the depositor; ? = inconclusive; · = no result shown. The list is not random: actives were taken first. Their share in the collection is about 3.6%.

SMILES	TROY signal inh	LGR2 antag	LMP1 NFkB inh	TWEAK-Fn14 inh	HSF1 inhib	HSF-1 act
C[C@@H](NC(=O)C[C@@H]1C[C@H]2c3cc(NC(=O)C4CCOCC4)ccc3O[C@H]2[C@@H](CO)O1)c1ccccc1	·	-3.9	·	·	·	·
COc1ccc(CCNC(=O)CSC(=O)c2ccccc2)cc1OC	-5.8	-2.6	43.2*	-20.5	-4.7	-4.6
C=C(C)COc1ccc(-c2[nH]ncc2-c2ccc(OC)cc2)c(O)c1	42.4	0.6	12.8	55.5*	-18.2	-20.7
COc1ccc(NC(=O)Cc2ccc(Cl)c(Cl)c2)cn1	-36.0	13.6	-5.1	-0.8	3.1	15.6
CC(C)(C)c1cc(NC(=O)C2CCCO2)no1 (configuration not stated)	60.7*	-23.5	-12.2	64.7*	3.6	1.5
CO[C@@H]1CN(C)C(=O)c2ccc(NC(=O)C3CC3)cc2OC[C@H](C)N(Cc2ccc(F)cc2)C[C@H]1C	·	0.8	·	·	·	·
COc1ccc(-c2cc(C(=O)NN)[nH]n2)cc1	41.0	-14.3	-0.8	53.3*	7.7	24.0
O=C(NC1CCCCCCC1)c1cc(COc2ccc3ncccc3c2)on1	31.2	·	49.2*	51.8*	-10.7	1.6
Cc1ccc(C(C(=O)NCC2CCCO2)N(C(=O)c2snc(C(N)=O)c2N)c2ccc3c(c2)OCCO3)cc1 (configuration not stated)	-15.6	2.2	1.7	-2.9	-3.8	-4.1
COc1ccc(CN(C)C[C@@H]2Oc3c(NS(=O)(=O)c4ccc(Cl)cc4)cccc3C(=O)N([C@@H](C)CO)C[C@@H]2C)cc1	·	-20.9	·	·	·	·
CCCNC(=O)N1C[C@H]2[C@@H](c3ccccc31)[C@@H](CO)N2Cc1ccc(OC)cc1	·	3.9	·	·	·	·
Cc1ccc(S(=O)(=O)/C(=C/Cl)NC(=O)c2ccccc2)cc1	-10.4	40.4	-7.8	76.8*	62.1	90.5*
N=c1c(C(=O)NCC2CCCO2)cc2c(=O)n3ccccc3nc2n1Cc1ccccc1 (configuration not stated)	-7.1	-26.0	1.7	-41.2	-1.5	0.7
Cc1ccc(Cn2c(=N)c(C(=O)NC3CCCCC3)cc3c(=O)n4ccccc4nc32)cc1	-19.1	-0.6	13.3	-11.2	3.7	7.8
O=C1C2Sc3[nH]c(=O)sc3C(c3ccccc3)C2C(=O)N1c1ccccc1 (configuration not stated)	-6.0	-8.9	-3.4	89.0*	·	·
Nc1c(C(=O)NCCN2CCOCC2)c2nc3ccccc3nc2n1CCc1ccccc1	69.1*	·	14.9	13.6	6.1	-14.8
CN1c2ccc(-c3ccccc3)cc2[C@@H]2[C@@H](CCN2C(=O)c2ccccc2)[C@@H]1CO	·	1.7	·	·	·	·
Cc1c(/C=N/NC(=O)CNc2ccccc2)c2ccccn2c1C(=O)c1ccncc1	21.0	7.4	1.1	61.8*	-4.5	17.7
O=C(Cc1ccccc1)N1CC(=O)N2[C@H](CO)[C@H](c3ccc(C#Cc4ccccc4)cc3)[C@@H]2C1	·	6.2	·	·	·	·
C[C@H]1CCCCO[C@H](CN(C)S(=O)(=O)c2ccc(Cl)cc2)[C@@H](C)CN([C@@H](C)CO)C(=O)c2cc(NS(=O)(=O)c3ccc(F)cc3)ccc2O1	·	16.3	·	·	·	·
Cc1cc(C=C2C(=O)c3ccccc3C2=O)c(C)n1-c1ccc(C(=O)O)cc1	6.2	-42.0	-0.4	-11.8	2.9	10.7
O=C(Nc1nc(-c2nc3ccccc3s2)cs1)C1CC1	-55.1	-39.1	-59.3	5.6	33.7	67.3*
N#Cc1c(-c2ccccc2)nc(SCC(=O)N2c3ccccc3Sc3ccccc32)[nH]c1=O	55.0*	0.8	3.2	-27.6	3.2	10.8
CCOC(=O)Nc1oc2ccccc2c(=O)c1C	-13.6	·	-0.9	4.8	-3.5	-4.6
CCN(CC)S(=O)(=O)c1ccc(N2CCc3ccccc3C2)nc1	9.8	-18.8	-9.0	29.0	54.0	72.7*
SMILES	TROY signal inh	LGR2 antag	LMP1 NFkB inh	TWEAK-Fn14 inh	HSF1 inhib	HSF-1 act
O=S(=O)(c1ccc(Cl)cc1)c1cnc2ccccc2n1	12.6	30.0	7.5	58.6*	10.0	21.9
COC(=O)[C@H]1[C@H](CO)[C@H]2Cn3c(ccc(-c4ccc(F)cc4)c3=O)[C@H]2N1C	·	-18.1	·	·	·	·
O=C(CC1CS(=O)(=O)CC1CC(=O)Nc1ccc2c(c1)OCCO2)Nc1ccc2c(c1)OCCO2 (configuration not stated)	-2.5	?	30.1	91.3*	-82.3*	-86.2
Cn1c(CN2CCN(c3ccc(Cl)cc3)CC2)nc2ccccc21	1.1	-4.9	-4.2	37.2	21.7	63.8*
Cc1cc(C)nc(NC(=O)c2c(F)c(F)c(F)c(C(=O)Nc3cc(C)cc(C)n3)c2F)c1	-1.8	14.1	·	14.4	18.5	61.6*
CCC(=O)Nc1ccc2c(c1)OC[C@H](C)N(Cc1ccccn1)C[C@@H](C)[C@H](OC)CN(C)C2=O	·	-8.8	·	·	·	·
Cc1ccccc1Oc1cc(NC(=O)CCCn2nc(C)c([N+](=O)[O-])c2C)cc([N+](=O)[O-])c1	42.8	-4.0	10.4	63.3*	9.5	29.3
Cc1cccc(NC(=O)Nc2cc(C)cc(C)n2)c1	-85.8	-75.9	-33.5	0.1	19.4	53.3*
C[C@@H]1CN([C@H](C)CO)C(=O)c2cc(NC(=O)C3CCCCC3)ccc2O[C@@H](C)CCCCO[C@@H]1CN(C)Cc1ccc(Cl)c(Cl)c1	·	19.8	·	·	·	·
Cc1cccc(C)c1OCCOC(=O)c1n[nH]c2ccccc12	-10.5	0.8	-2.9	-11.5	7.7	14.1
NC1=NC(=O)NC1(c1ccccc1)c1ccccc1	1.8	-12.9	48.3*	18.3	-14.6	-14.6
C[C@@H]1CCCCO[C@@H](CN(C)Cc2ccc(Cl)c(Cl)c2)[C@H](C)CN([C@H](C)CO)C(=O)c2cc(NS(C)(=O)=O)ccc2O1	·	23.0	·	·	·	·
O=C(COc1ccc(Cl)cc1)N1N=C(c2cccs2)CC1c1ccco1 (configuration not stated)	9.3	6.5	-3.9	19.6	·	·
CCN(c1ccccc1)S(=O)(=O)c1ccc(Cl)c(NC(=O)Nc2ccc(Cl)cc2C#N)c1	-26.2	34.1	85.2*	25.5	18.3	21.2
COc1ccc2nc(SCCOC(=O)Nc3ccc(Cl)cc3)nc(C)c2c1	34.6	-3.6	2.3	50.6*	-7.9	-9.7
COc1ccccc1NC1=C(N2CCCCC2)C(=O)c2ccccc2C1=O	57.7*	·	4.3	67.4*	-12.3	-17.6
Cc1ccc(C)c(C(=O)CN2C(=O)c3ccccc3S2(=O)=O)c1	27.0	·	14.4	60.1*	2.7	-10.1
Cn1c(CCN2CCCC2)nc2cc(NC(=O)COc3ccc(Cl)cc3)ccc21	-4.6	1.1	19.4	-23.6	·	·
O=S(=O)(Nc1cc(Sc2ncn[nH]2)c(O)c2ccccc12)c1ccccc1	62.2*	97.0*	1.2	95.4*	·	·
COc1ccc(N(C(=O)c2snc(C(N)=O)c2N)C(C(=O)NC2CCCC2)c2cccs2)cc1OC (configuration not stated)	-18.8	-11.6	-8.8	9.7	1.4	13.9
COc1ccc(CN(C)C[C@@H]2Oc3ccc(NS(=O)(=O)c4ccc(C)cc4)cc3C(=O)N([C@H](C)CO)C[C@@H]2C)cc1	·	2.6	·	·	·	·
Cn1cc([N+](=O)[O-])c(C(=O)Nc2ccc3nc(-c4ccccc4)[nH]c3c2)n1	-121.6	-88.3	-3.2	-38.5	-8.0	2.7
